PubChem BioAssay AID1159580 (chemical genetic matrix, 2015)
The whole screen tested about 5,500 compounds, of which about 2,000 (36%) were called active. Not shown: some 18% with an inconclusive outcome. Rule as the data show it: active = normalized growth mostly below about 0.91 (no sharp cut-off); inconclusive = no clear call, values can overlap the other calls; inactive = mostly above about 0.92. The list shows a part of the results.

Assay: chemical genetic growth profiling, strain panel (AID 1159580);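 also: tested at 20 µM; growth read once vehicle control cultures reached saturation at 30 °C; 1 = growth at the plate median or of vehicle wells; lower values mean less growth of the strain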
Conditions: growth OD

Measured: normalized growth

CN(C)C(=O)Nc1ccc(Cl)c(Cl)c1
inactive: S. cerevisiae deletion strains, locus YJR075W, strain HOC1, hits give low values 0.958 | S. cerevisiae deletion strains, locus YKL009W, strain mrt4, hits give low values 0.97 | S. cerevisiae deletion strains, locus YKL068W, hits give low values 1 | S. cerevisiae deletion strains, locus YKL085W, strain MDH1 (second series), hits give low values 1 | S. cerevisiae deletion strains, locus YKL085W, strain MDH1, hits give low values 1 | S. cerevisiae deletion strains, locus YKL160W, strain elf1, hits give low values 0.955 | S. cerevisiae deletion strains, locus YKL190W, strain CNB1, hits give low values 0.996 | S. cerevisiae deletion strains, locus YKR001C, strain vps1, hits give low values 0.984 | S. cerevisiae deletion strains, locus YKR026C, strain gcn3, hits give low values 0.993 | S. cerevisiae deletion strains, locus YKR091W, strain srl3, hits give low values 0.982 | S. cerevisiae deletion strains, locus YLL001W, strain dnm1, hits give low values 0.901 | S. cerevisiae deletion strains, locus YLL026W, hits give low values 0.991 | S. cerevisiae deletion strains, locus YLL041C, strain sdh2, hits give low values 0.994 | S. cerevisiae deletion strains, locus YLR027C, strain aat2, hits give low values 0.969 | S. cerevisiae deletion strains, locus YLR039C, strain RIC1, hits give low values 1.04 | S. cerevisiae deletion strains, locus YLR058C, strain SHM2, hits give low values 0.991 | S. cerevisiae deletion strains, locus YLR102C, strain apc9, hits give low values 1 | S. cerevisiae deletion strains, locus YLR113W, strain HOG1, hits give low values 0.909 | S. cerevisiae deletion strains, locus YLR221C, strain rsa3, hits give low values 0.963 | S. cerevisiae deletion strains, locus YLR258W, strain gsy2, hits give low values 0.984 | S. cerevisiae deletion strains, locus YLR262C, strain YPT6 (second series), hits give low values 0.996 | S. cerevisiae deletion strains, locus YLR262C, strain YPT6, hits give low values 1.01 | S. cerevisiae deletion strains, locus YLR268W, strain sec22, hits give low values 0.988 | S. cerevisiae deletion strains, locus YLR320W, strain mms22, hits give low values 0.98 | S. cerevisiae deletion strains, locus YLR330W, strain CHS5, hits give low values 0.994 | S. cerevisiae deletion strains, locus YLR342W, strain FKS1 (second series), hits give low values 0.983 | S. cerevisiae deletion strains, locus YLR342W, strain FKS1, hits give low values 0.985 | S. cerevisiae deletion strains, locus YLR357W, strain rsc2, hits give low values 0.969 | S. cerevisiae deletion strains, locus YLR370C, strain arc18, hits give low values 0.965 | S. cerevisiae deletion strains, locus YLR371W, strain rom2, hits give low values 1 | S. cerevisiae deletion strains, locus YLR384C, strain iki3, hits give low values 1.01 | S. cerevisiae deletion strains, locus YLR418C, strain cdc73, hits give low values 0.85 | S. cerevisiae deletion strains, locus YML016C, strain PPZ1, hits give low values 0.993 | S. cerevisiae deletion strains, locus YML032C, strain rad52, hits give low values 0.994 | S. cerevisiae deletion strains, locus YML120C, strain ndi1, hits give low values 0.985 | S. cerevisiae deletion strains, locus YML124C, strain tub3, hits give low values 1 | S. cerevisiae deletion strains, locus YMR058W, strain fet3, hits give low values 0.992 | S. cerevisiae deletion strains, locus YMR078C, strain ctf18, hits give low values 0.999 | S. cerevisiae deletion strains, locus YMR125W, strain sto1, hits give low values 1.04 | S. cerevisiae deletion strains, locus YMR129W, hits give low values 0.991 | S. cerevisiae deletion strains, locus YMR205C, strain PFK2, hits give low values 0.917 | S. cerevisiae deletion strains, locus YMR223W, strain ubp8, hits give low values 0.987 | S. cerevisiae deletion strains, locus YMR231W, strain pep5, hits give low values 1 | S. cerevisiae deletion strains, locus YMR263W, strain SAP30, hits give low values 0.956 | S. cerevisiae deletion strains, locus YMR307W, strain GAS1, hits give low values 0.812 | S. cerevisiae deletion strains, locus YNL067W, strain RPL9B, hits give low values 0.986 | S. cerevisiae deletion strains, locus YNL071W, strain lat1, hits give low values 0.982 | S. cerevisiae deletion strains, locus YNL128W, strain TEP1, hits give low values 0.993 | S. cerevisiae deletion strains, locus YNL153C, strain GIM3, hits give low values 0.996 | S. cerevisiae deletion strains, locus YNL183C, strain NPR1, hits give low values 0.939 | S. cerevisiae deletion strains, locus YNL209W, strain ssb2, hits give low values 0.972 | S. cerevisiae deletion strains, locus YNL233W, strain BNI4, hits give low values 0.97 | S. cerevisiae deletion strains, locus YNL248C, strain rpa49, hits give low values 1.02 | S. cerevisiae deletion strains, locus YNL250W, strain rad50, hits give low values 1.01 | S. cerevisiae deletion strains, locus YNL271C, strain bni1, hits give low values 1 | S. cerevisiae deletion strains, locus YNL298W, strain CLA4, hits give low values 0.998 | S. cerevisiae deletion strains, locus YNL307C, strain MCK1, hits give low values 0.935 | S. cerevisiae deletion strains, locus YNL322C, strain KRE1 (second series), hits give low values 0.969 | S. cerevisiae deletion strains, locus YNL322C, strain KRE1, hits give low values 1 | S. cerevisiae deletion strains, locus YNR049C, strain mso1, hits give low values 0.987 | S. cerevisiae deletion strains, locus YNR052C, strain pop2, hits give low values 1.03 | S. cerevisiae deletion strains, locus YOL006C, strain TOP1, hits give low values 0.862 | S. cerevisiae deletion strains, locus YOL012C, strain htz1 1.04 | S. cerevisiae deletion strains, locus YOL147C, strain pex11, hits give low values 1 | S. cerevisiae deletion strains, locus YOR001W, strain rrp6, hits give low values 1 | S. cerevisiae deletion strains, locus YOR061W, strain CKA2, hits give low values 1 | S. cerevisiae deletion strains, locus YOR069W, strain VPS5, hits give low values 1 | S. cerevisiae deletion strains, locus YOR070C, strain gyp1, hits give low values 0.997 | S. cerevisiae deletion strains, locus YOR080W, strain dia2, hits give low values 1.01 | S. cerevisiae deletion strains, locus YOR083W, strain WHI5, hits give low values 0.927 | S. cerevisiae deletion strains, locus YOR106W, strain vam3, hits give low values 0.919 | S. cerevisiae deletion strains, locus YOR136W, strain idh2, hits give low values 0.997 | S. cerevisiae deletion strains, locus YOR144C, strain elg1, hits give low values 1.01 | S. cerevisiae deletion strains, locus YOR184W, strain ser1, hits give low values 0.929 | S. cerevisiae deletion strains, locus YOR231W, strain MKK1, hits give low values 0.991 | S. cerevisiae deletion strains, locus YOR265W, strain rbl2, hits give low values 0.992 | S. cerevisiae deletion strains, locus YOR270C, strain vph1, hits give low values 0.925 | S. cerevisiae deletion strains, locus YOR290C, strain snf2, hits give low values 0.926 | S. cerevisiae deletion strains, locus YOR316C, strain cot1, hits give low values 1 | S. cerevisiae deletion strains, locus YPL051W, strain arl3, hits give low values 0.956 | S. cerevisiae deletion strains, locus YPL055C, strain LGE1, hits give low values 0.95 | S. cerevisiae deletion strains, locus YPL078C, strain atp4, hits give low values 0.988 | S. cerevisiae deletion strains, locus YPL106C, strain sse1, hits give low values 0.981 | S. cerevisiae deletion strains, locus YPL240C, strain hsp82, hits give low values 0.982 | S. cerevisiae deletion strains, locus YPL241C, strain CIN2, hits give low values 1 | S. cerevisiae deletion strains, locus YPL256C, strain CLN2, hits give low values 0.975 | S. cerevisiae deletion strains, locus YPR119W, strain clb2, hits give low values 0.996 | S. cerevisiae deletion strains, locus YPR141C, strain kar3, hits give low values 1 | S. cerevisiae deletion strains, locus YPR163C, strain tif3, hits give low values 1 | S. cerevisiae deletion strains, locus YPR167C, strain met16, hits give low values 0.999 | S. cerevisiae deletion strains, strain wtn01, hits give low values 0.994 | S. cerevisiae strains, strain wild type, hits give low values 0.995
